Growth data for 38 compounds are collected here from PubChem BioAssay (NCI).

“And” between values parts separate entries of the source, which are not always exact repeats. Identical values can stand only once. About 83,000 compounds went through this panel and 20% of them were active in at least one assay; those are over-represented in the sample as a whole.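 Each cell line was grown in a 96-well plate and treated with one concentration of compound for 48 hours. Values below 10 were considered active.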 Unmarked numbers belong to inactive results. The source made the active and inactive calls.

The first experiment deals with HCC-2998 colon. Kind of experiment: NCI-60 one-dose screen, 48 h (100 = growth as untreated, 0 = no growth, -100 = all killed). Conditions: 10 µM unless noted.
Turning to `COc1ccc(-c2cc(C(=O)OCc3ccc(Br)cc3)nn2-c2ccc(S(C)(=O)=O)cc2)cc1OC`, the growth is 95.8%.
On the same count and under the same terms, the value for `CCc1ccccc1-c1nc(CN[C@@H]2C[C@@H]3C[C@H]([C@H]2C)C3(C)C)c(C)o1` was -83.9% (active).
Still for that read-out and setting: for `O=C(CSc1nnc(-c2ccc(-c3nc4ccc(Cl)cc4[nH]3)cc2)o1)Nc1ccccc1` the value was 98.9%; for `CCCCCCCOc1ccc(S(=O)(=O)Nc2ccc(C)c(F)c2C(=O)O)cc1`, 117%.
The same measure, in the same setting: for `CCc1ccccc1NC(=O)N/C(N)=N/c1nc2ccccc2s1` the value was 3.52% (active); for `OC(c1ccccc1)(c1ccccc1)C1CCN(c2ccc3nnc(Cl)n3n2)CC1`, 55.2%; for `Cc1ccc(S(=O)(=O)N(CCn2ccnc2[N+](=O)[O-])CCn2ccnc2[N+](=O)[O-])cc1`, 114%.
As for `O=C(c1ccc(Cl)cc1)C1[C@H](c2ccccc2Cl)[C@@H](c2ccccc2)NC12C(=O)Nc1ccccc12` (some centres not stated), the growth was -46.2% (active).
The same measure, in the same setting: the value for `CS(=O)(=O)Nc1cccc(-n2cnc3cc(-c4ccc(O)cc4)ccc32)c1` was 63.9%; that for `CC(C)(C)C(=O)c1c2c(c3ccc4c5ccccc5ccc4n13)C(=O)c1ccccc1C2=O` was 112%.
Regarding `COc1ccc(CCC2NCCc3c(Br)c4c(c(OC)c32)OCO4)cc1` (configuration not stated), the growth was -23.2% (active).
Regarding `O=C(Nc1ccc(Br)cc1)Nc1ccc(-c2ccc3c(c2)NC(=O)/C3=C\c2ccc[nH]2)cc1`, the growth was 38.8%.
Same read-out and setting: the value for `O=C(Nc1nc2ccccc2s1)Nc1ccccc1Cl` was 97.3%; that for `CN(C)c1nc(NCCNS(=O)(=O)c2ccc(C(=O)/C=C/c3ccc(Cl)cc3)cc2)nc(N2CCOCC2)n1` was -94.4% (active); that for `COc1cncc(-c2ccc3ncnc(N4CCc5ccc(Cl)cc54)c3c2)c1` was 16.9%.
Still for that read-out and setting: for `CC(C)(C)c1ccc(OCc2nc3ccccc3n2-c2cccc(N)c2)cc1` the value was 81.9% and 107%; for `Cc1ccc(S(=O)(=O)Nc2ccc(-c3ccc4c(c3)NC(=O)/C4=C\c3ccc[nH]3)cc2)cc1`, 106%.
The same measure, in the same setting: for `N#CC1=C(c2ccco2)Nc2c(c(-c3ccccc3)nn2-c2ccccc2)C12C(=O)Nc1ccc(Cl)cc12` (configuration not stated) the value was 64.8%.
Turning to `CCOc1ccccc1NC(=O)N/C(N)=N/c1nc2ccccc2s1`, the growth was 13.1%.
Still for that read-out and setting: for `OC1CCC(Cn2c(C(F)(F)F)cc3c(Cl)ncnc32)CC1` (configuration not stated) the value was -94% (active); for `CC[C@]12C=CCN3CC[C@@]4(c5ccc(OC)cc5N(C)[C@H]4[C@@](O)(C(=O)OC)[C@@H]1OC(=O)CCC[P+](c1ccc(OC)cc1)(c1ccc(OC)cc1)c1ccc(OC)cc1)[C@@H]32`, -89.7% (active); for `COc1cc(C2CC(c3ccc(F)cc3)=Nc3c(N)nc(N)nc3N2)ccc1Oc1nc(Nc2ccc(F)cc2)nc(N(C)C)n1` (configuration not stated), 29.1%.
Take `COC(=O)c1c(C(=O)OC)c2ccc3c4ccccc4ccc3n2c1C(=O)OC`: the growth was 107%.
On the same count and under the same terms, for `C[C@@H]1CN(c2ccc3ncc(C#Cc4cncc(C(=O)Nc5ccc(CN6CCN(C)CC6)c(C(F)(F)F)c5)c4)n3n2)C[C@@H](C)O1` the value was -97% (active).

The subject of a further experiment is KM12 colon. Described as above. Conditions: 10 µM unless noted.
With `COc1ccc(N=Nc2c(N)nn3c(-c4ccc(OC)c(OC)c4)ccnc23)cc1`, the growth is 97.9%.
With `CC1=C(C)C(=O)C(NCCN2CCOCC2)=C(Br)C1=O`, the growth is 94.2%.
The same measure, in the same setting: for `COc1ccc(Nc2ncnc3sc4c(c23)CCN(Cc2ccccc2)C4)cc1` the value was 82.1%.
The same measure, in the same setting: the value for `CCCCCCCCCc1ccc(C(=O)Nc2cc(C)ccc2C(=O)OC)cc1` was 105%.
On the same count and under the same terms, for `O=C(N/N=C/c1ccc(Cl)o1)c1[nH]c2ccc(Br)cc2c1-c1ccccc1` the value was 2.65% (active); for `O=C(N/N=C/c1occc1Br)c1[nH]c2ccc(Br)cc2c1-c1ccccc1`, -46.6% (active).
With `c1n[nH]cc1-c1nc2ccc3cn[nH]c3c2c2c1CCCC2`, the growth was 96.4%.
The same measure, in the same setting: for `Cc1ccc(C(=O)Nc2cc(-n3ccnc3)cc(C(F)(F)F)c2)cc1-n1cc(-c2cnc3cccnn23)nn1` the value was 80.1%; for `COc1ccc(-c2nc3ccc(-c4nnc(SCc5ccccc5)o4)cc3[nH]2)cc1`, 16.5%.
Take `Cc1ccc(C2CC(c3ccc(NC(=S)Nc4ccccc4)cc3)=NN2c2ccc(S(N)(=O)=O)cc2)cc1` (configuration not stated): the growth was 2.95% (active).
The same measure, in the same setting: the value for `COc1ccc(C(=O)NNC(=O)CSc2nc3sc4c(c3c(=O)n2-c2ccc(Cl)cc2)CCCC4)cc1` was 98%; that for `Cc1[nH]nc2ccc3nc(-c4cn[nH]c4C(F)(F)F)c4c(c3c12)CCCC4` was 9.09% (active).
Take `CCC(=O)c1c2c(c3ccc4c5ccccc5ccc4n13)C(=O)c1ccccc1C2=O`: the growth is 68.9%.
`Cn1cc(-c2cc3nc(-c4cn(C)c5ncc(Br)cc45)cc(N)n3n2)c2cc(F)ccc21`: the growth was 19.1%.
As for `COc1ccc(-c2cc(C(=O)OCc3ccc(Br)cc3)nn2-c2ccc(S(C)(=O)=O)cc2)cc1OC`, the growth is 93.1%.
As for `CCc1ccccc1-c1nc(CN[C@@H]2C[C@@H]3C[C@H]([C@H]2C)C3(C)C)c(C)o1`, the growth is -87.4% (active).
In the case of `O=C(CSc1nnc(-c2ccc(-c3nc4ccc(Cl)cc4[nH]3)cc2)o1)Nc1ccccc1`, the growth is 34.1%.
On the same count and under the same terms, the value for `CCCCCCCOc1ccc(S(=O)(=O)Nc2ccc(C)c(F)c2C(=O)O)cc1` was 97.1%; that for `CCc1ccccc1NC(=O)N/C(N)=N/c1nc2ccccc2s1` was -3.54% (active); that for `OC(c1ccccc1)(c1ccccc1)C1CCN(c2ccc3nnc(Cl)n3n2)CC1` was 30.9%.
Still for that read-out and setting: the value for `Cc1ccc(S(=O)(=O)N(CCn2ccnc2[N+](=O)[O-])CCn2ccnc2[N+](=O)[O-])cc1` was 105%.
Still for that read-out and setting: for `O=C(c1ccc(Cl)cc1)C1[C@H](c2ccccc2Cl)[C@@H](c2ccccc2)NC12C(=O)Nc1ccccc12` (some centres not stated) the value was -23.4% (active); for `CS(=O)(=O)Nc1cccc(-n2cnc3cc(-c4ccc(O)cc4)ccc32)c1`, 26.6%.
With `CC(C)(C)C(=O)c1c2c(c3ccc4c5ccccc5ccc4n13)C(=O)c1ccccc1C2=O`, the growth is 94.4%.
For the compound `COc1ccc(CCC2NCCc3c(Br)c4c(c(OC)c32)OCO4)cc1` (configuration not stated), the growth was 3.9% (active).
Still for that read-out and setting: the value for `O=C(Nc1ccc(Br)cc1)Nc1ccc(-c2ccc3c(c2)NC(=O)/C3=C\c2ccc[nH]2)cc1` was -22.6% (active); that for `O=C(Nc1nc2ccccc2s1)Nc1ccccc1Cl` was 93.1%.
The same measure, in the same setting: for `CN(C)c1nc(NCCNS(=O)(=O)c2ccc(C(=O)/C=C/c3ccc(Cl)cc3)cc2)nc(N2CCOCC2)n1` the value was -76.9% (active); for `COc1cncc(-c2ccc3ncnc(N4CCc5ccc(Cl)cc54)c3c2)c1`, 21.5%.
Still for that read-out and setting: the value for `CC(C)(C)c1ccc(OCc2nc3ccccc3n2-c2cccc(N)c2)cc1` was 54.5% and 105%; that for `Cc1ccc(S(=O)(=O)Nc2ccc(-c3ccc4c(c3)NC(=O)/C4=C\c3ccc[nH]3)cc2)cc1` was 67.1%; that for `N#CC1=C(c2ccco2)Nc2c(c(-c3ccccc3)nn2-c2ccccc2)C12C(=O)Nc1ccc(Cl)cc12` (configuration not stated) was 52.1%.
As to `CCOc1ccccc1NC(=O)N/C(N)=N/c1nc2ccccc2s1`, the growth is -0.458% (active).
Regarding `OC1CCC(Cn2c(C(F)(F)F)cc3c(Cl)ncnc32)CC1` (configuration not stated), the growth is 86.5%.
The same measure, in the same setting: for `CC[C@]12C=CCN3CC[C@@]4(c5ccc(OC)cc5N(C)[C@H]4[C@@](O)(C(=O)OC)[C@@H]1OC(=O)CCC[P+](c1ccc(OC)cc1)(c1ccc(OC)cc1)c1ccc(OC)cc1)[C@@H]32` the value was -65.3% (active); for `COc1cc(C2CC(c3ccc(F)cc3)=Nc3c(N)nc(N)nc3N2)ccc1Oc1nc(Nc2ccc(F)cc2)nc(N(C)C)n1` (configuration not stated), 44.9%.
The same measure, in the same setting: for `COC(=O)c1c(C(=O)OC)c2ccc3c4ccccc4ccc3n2c1C(=O)OC` the value was 103%; for `C[C@@H]1CN(c2ccc3ncc(C#Cc4cncc(C(=O)Nc5ccc(CN6CCN(C)CC6)c(C(F)(F)F)c5)c4)n3n2)C[C@@H](C)O1`, -66.6% (active).
